{"source": "PubChem BioAssay", "note": "Values joined by “and” are separate entries in the source; they are usually repeats but may differ in a detail not shown here. Identical values can stand only once. Results filed as inconclusive are left out. A number with no mark means an inactive call.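 Rule for the calls, unless noted: active = GFP signal above the screen-wide mean plus 3 SD, that is over about 124.5% of the solvent control; inconclusive = no reading because the compound's own fluorescence disturbed strain identification; inactive = the rest.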"}
{"assay": "TOR pathway LAP4-GFP level changes – S. cerevisiae, multiplex flow cytometry, primary screen (AID 1873;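 active = GFP signal, as percent of the solvent control, above the screen mean plus 3 SD, about 149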)", "conditions": "S. cerevisiae LAP4-GFP expression, 3 h, at 10 µM, active compounds read high", "units": {"GFP response vs DMSO": "%"}}
{"molecule": "CC(C)(C)C(=O)Nc1cccc(OC(F)(F)C(F)Cl)c1", "note": "(stereo not drawn)", "GFP response vs DMSO": 107}
{"molecule": "Cc1ccc(/C(=C\\CN2CCCC2)c2ccccn2)cc1", "GFP response vs DMSO": 88.2}
{"molecule": "CC(C)(C)c1ccc(/C=C/C(=O)N2CCCCC2)cc1", "GFP response vs DMSO": 116}
{"molecule": "Cn1c(=O)[nH]c(=O)c2c1nc(NCc1ccco1)n2CCCc1ccccc1", "GFP response vs DMSO": 90.1}
{"molecule": "CN(C)CCOC(=O)C(c1ccccc1)C1(O)CCCC1", "note": "(stereo not drawn)", "GFP response vs DMSO": 75.9}
{"molecule": "COc1ccccc1C(=O)Oc1ccc2c(c1)O/C(=C\\c1ccncc1)C2=O", "GFP response vs DMSO": 126}
{"molecule": "CC(=O)CCCCn1c(=O)c2c(ncn2C)n(C)c1=O", "GFP response vs DMSO": 82.2}
{"molecule": "CS(=O)c1ccccc1O", "note": "(stereo not drawn)", "GFP response vs DMSO": 93}
{"molecule": "COc1cccc(OCc2nnc(-c3cccs3)o2)c1", "GFP response vs DMSO": 120}
{"molecule": "CCOC(=O)C(=O)N1CCN(c2ccccc2OC)CC1", "GFP response vs DMSO": 94.8}
{"molecule": "COc1ccc(CCN2C(=O)CSC2c2ccc(OC)c(OC)c2)cc1OC", "note": "(stereo not drawn)", "GFP response vs DMSO": 104}
{"molecule": "CCCCCCCC(=O)OCC(O)CO", "note": "(stereo not drawn)", "GFP response vs DMSO": 92.7}
{"molecule": "CN1CCN(C2=Nc3ccccc3Oc3ccc(Cl)cc32)CC1", "GFP response vs DMSO": 79.8}
{"molecule": "Cc1ccc(CN2CCN(CCCc3ccccc3)CC2CCO)cc1", "note": "(stereo not drawn)", "GFP response vs DMSO": 97.3}
{"assay": "yeast AGP1-GFP level changes, GLN3 branch – cell-based, multiplex flow cytometry, S. cerevisiae, primary screen (AID 1887);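 note: AGP1-GFP fusion strain of S. cerevisiae within a five-strain barcoded multiplex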", "conditions": "3 h, at 10 µM, active compounds read high"}
{"molecule": "O=C(Cc1ccccc1[N+](=O)[O-])NCc1ccncc1", "GFP response, % of DMSO": "97.4%"}
{"molecule": "Cn1nc(-c2ccc(Cl)cc2)nc2c(=O)n(C)c(=O)nc1-2", "GFP response, % of DMSO": "76.7%"}
{"molecule": "O=C(O)CCCCCNC(=O)Nc1ccc2c(c1)OCCO2", "GFP response, % of DMSO": "91.2%"}
{"molecule": "COc1ccc(S(N)(=O)=O)cc1C(N)=O", "GFP response, % of DMSO": "97%"}
{"molecule": "Cc1occc(=O)c1O", "GFP response, % of DMSO": "86.1%"}
{"molecule": "C[C@]12CCC3C(CC=C4C[C@@H](O)CC[C@@]43C)C1CCC2[C@]1(C)CCC(=O)O1", "note": "(stereo partly drawn)", "GFP response, % of DMSO": "95.7%"}
{"molecule": "CC(=O)N(CCC1(c2ccc(C)cc2)CCOC(C(C)C)C1)Cc1ccco1", "note": "(stereo not drawn)", "GFP response, % of DMSO": "96.6%"}
{"molecule": "O=C(CCc1ccccc1)Nc1ccccc1C(F)(F)F", "GFP response, % of DMSO": "103%"}
{"molecule": "CN(C)C(=O)Oc1cccc([N+](C)(C)C)c1", "GFP response, % of DMSO": "110% and 105%"}
{"molecule": "CCOc1ccc(C(NC(C)=O)c2ccc(OC)c(OC)c2)cc1", "note": "(stereo not drawn)", "GFP response, % of DMSO": "100%"}
{"molecule": "COc1ccccc1N=CC1=C(O)CC(c2ccccc2)CC1=O", "note": "(stereo not drawn)", "GFP response, % of DMSO": "88.9%"}
{"molecule": "O=C1CC(c2ccc(O)cc2)Oc2cc(O)cc(O)c21", "note": "(stereo not drawn)", "GFP response, % of DMSO": "110%"}
{"molecule": "O=C(NCCO)c1ccc(Cl)c(Cl)c1", "GFP response, % of DMSO": "107%"}
{"molecule": "N/C(Cc1ccc(Cl)cc1Cl)=N\\OC(=O)c1ccc(Br)o1", "GFP response, % of DMSO": "43.5%"}
{"molecule": "CC1=NN(C(=O)c2ccc(Br)cc2)C(O)(c2ccccc2)C1", "note": "(stereo not drawn)", "GFP response, % of DMSO": "103%"}
{"molecule": "Clc1cc(-c2ccc(/C=N/n3cnnc3)o2)ccc1Br", "GFP response, % of DMSO": "99.9%"}
{"molecule": "O=c1oc2c(CN3CCCCC3)c(O)ccc2c2c1CCCCC2", "GFP response, % of DMSO": "107%"}
{"molecule": "Cc1ccc(-c2nnc(-c3ccc4c(c3)OCO4)o2)cc1", "GFP response, % of DMSO": "115%"}
{"molecule": "CC1(C)CC(=O)c2cn3c(nc2C1)nc1ccccc13", "GFP response, % of DMSO": "102%"}
{"molecule": "COc1ccc(C(=O)N2c3cc4c(cc3C(C)=CC2(C)C)OCO4)cc1", "GFP response, % of DMSO": "93.4%"}
{"molecule": "CCc1oc2ccccc2c1C(=O)c1cc(Br)c(O)c(Br)c1", "GFP response, % of DMSO": "91%"}
{"molecule": "Cc1oc2cc(O)cc(O)c2c(=O)c1-c1ccc2c(c1)OCCCO2", "GFP response, % of DMSO": "91.7%"}
{"molecule": "CCCC(=O)Nc1ncnc2c1ncn2[C@@H]1O[C@@H]2COP(=O)(O)O[C@H]2[C@H]1OC(=O)CCC", "GFP response, % of DMSO": "94.7%"}
{"molecule": "O=C(Cc1ccccc1)NCC(=O)OCC(=O)c1ccccc1Cl", "GFP response, % of DMSO": "93.3%"}
{"molecule": "CC/C(=C(\\c1ccc(O)cc1)c1ccc(OCCN(C)C)cc1)c1ccccc1", "GFP response, % of DMSO": "114%"}
{"molecule": "CC(C)(C)C(=O)Nc1cccc(OC(F)(F)C(F)Cl)c1", "note": "(stereo not drawn)", "GFP response, % of DMSO": "113%"}
{"molecule": "Cc1ccc(/C(=C\\CN2CCCC2)c2ccccn2)cc1", "GFP response, % of DMSO": "100%"}
{"molecule": "CC(C)(C)c1ccc(/C=C/C(=O)N2CCCCC2)cc1", "GFP response, % of DMSO": "97.7%"}
{"molecule": "Cn1c(=O)[nH]c(=O)c2c1nc(NCc1ccco1)n2CCCc1ccccc1", "GFP response, % of DMSO": "105%"}
{"molecule": "CN(C)CCOC(=O)C(c1ccccc1)C1(O)CCCC1", "note": "(stereo not drawn)", "GFP response, % of DMSO": "84.3%"}
{"molecule": "COc1ccccc1C(=O)Oc1ccc2c(c1)O/C(=C\\c1ccncc1)C2=O", "GFP response, % of DMSO": "105%"}
{"molecule": "CC(=O)CCCCn1c(=O)c2c(ncn2C)n(C)c1=O", "GFP response, % of DMSO": "97.5%"}
{"molecule": "CS(=O)c1ccccc1O", "note": "(stereo not drawn)", "GFP response, % of DMSO": "99.2%"}
{"molecule": "COc1cccc(OCc2nnc(-c3cccs3)o2)c1", "GFP response, % of DMSO": "99.6%"}
{"molecule": "CCOC(=O)C(=O)N1CCN(c2ccccc2OC)CC1", "GFP response, % of DMSO": "104%"}
{"molecule": "COc1ccc(CCN2C(=O)CSC2c2ccc(OC)c(OC)c2)cc1OC", "note": "(stereo not drawn)", "GFP response, % of DMSO": "95.7%"}
{"molecule": "CCCCCCCC(=O)OCC(O)CO", "note": "(stereo not drawn)", "GFP response, % of DMSO": "90.3%"}
{"molecule": "CN1CCN(C2=Nc3ccccc3Oc3ccc(Cl)cc32)CC1", "GFP response, % of DMSO": "100%"}
{"molecule": "Cc1ccc(CN2CCN(CCCc3ccccc3)CC2CCO)cc1", "note": "(stereo not drawn)", "GFP response, % of DMSO": "104%"}
